High-throughput results deposited in PubChem BioAssay by National Center for Advancing Translational Sciences (NCATS).
MBNL1 CUG block: blocks human MBNL1 binding to CUG repeat RNA. TR-FRET MBNL1-His/biotin-(CUG)12 binding, 665/545 ratio. 280,000 tested, 0.036% active. Q9NR56. Potency, µM (series often up to 57.5 µM), for inactives: at the highest dose activity change, negative = inhibition, most hits filed as inhibitors; active = well fitted inhibition curve with a large enough effect in the signal ratio, with a control signal flat, not every such curve was filed as active; inconclusive = small, poorly fitted or top-dose-only effect, or effect the other way, or a change in a side signal; inactive = no such curve, though single readings can be large or run the other way; the % refers to the signal ratio; note: potency is the fitted concentration of half-maximal effect; % is set by controls: 0 for no effect and ±100 for the full control effect
Target sequence (Q9NR56 whole entry, looked up): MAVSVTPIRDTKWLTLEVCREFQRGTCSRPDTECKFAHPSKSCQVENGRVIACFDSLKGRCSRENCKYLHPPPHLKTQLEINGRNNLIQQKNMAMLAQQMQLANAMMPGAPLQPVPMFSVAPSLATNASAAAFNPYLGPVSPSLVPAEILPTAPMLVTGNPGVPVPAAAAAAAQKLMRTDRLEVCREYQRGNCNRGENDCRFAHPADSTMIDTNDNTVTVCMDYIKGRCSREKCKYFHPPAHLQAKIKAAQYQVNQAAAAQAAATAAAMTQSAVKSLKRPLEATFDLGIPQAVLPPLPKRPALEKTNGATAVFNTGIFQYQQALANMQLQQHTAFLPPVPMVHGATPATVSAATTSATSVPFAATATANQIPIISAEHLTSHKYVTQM
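Inhibition of protein-RNA binding appears as loss of TR-FRET between terbium anti-His antibody on MBNL1-His and streptavidin-XL665 on biotin-(CUG)12. Activity is normalized to buffer-only and uninhibited-complex controls.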
Rango complex inh: Rango-importin beta binding inhibition. Q14974. Rango CFP/YFP FRET sensor + importin beta, 45 min. Potency, µM (titrated, usually from 92.2 µM), inactives show at the top dose inhibition of complex formation. 340,000 tested, 0.031% active. AID 540263; calls by dose curve;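 note: potency is the fitted concentration of half-maximal effect; 0% = DMSO wells and 100% = buffer wells lacking importin beta; nearly all actives have a fitted effect of over 15% in size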
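FRET biosensor (snurportin 1 IBB flanked by EYFP and cerulean), 50 nM, with compound 5 min, then 0.125 microM importin beta in PBS, 1 mM DTT, 0.02% Tween-20, 0.1% BSA. CFP/YFP ratio read after 45 min at room temperature; pre-read flags interference.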
Rango release inh: prevents RanGTP from dissociating the Rango-importin beta complex. Potency, µM (series often up to 46.1 µM), for inactives: at the highest dose activity change, negative = inhibition. 340,000 tested, 0.071% active. Biochemical FRET Rango-importin beta, RanGTP-induced dissociation. AID 540253. O95149+P62826; calls by dose curve; note: potency is the fitted concentration of half-maximal effect; % of control where 0% means no effect; nearly all actives have a fitted effect of over 45% in size
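FRET read at 45 min, room temperature: inhibitors block the CFP/YFP signal rise when RanGTP (0.6 uM Ran, 2 mM GTP, 0.2 uM RCC1) frees Rango (0.1 uM) from importin beta (0.25 uM). Pre-read after 5 min compound exposure flags interference.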
CBFb RUNX1 block: CBF-beta/RUNX1 interaction disruption. AlphaScreen CBFb-His/RUNX1-biotin binding, biochemical. Potency, µM (titrated, usually from 59.8 µM), inactives show top-dose activity, negative = inhibition, hits mostly inhibitors. 230,000 tested, under 10 active; note: % of control where 0% means no effect
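Compounds were screened at multiple concentrations against a preformed CBF-beta(His)/RUNX1(biotin) complex (30 nM of each) for 15 min at room temperature, followed by 90 min with nickel and streptavidin beads and AlphaScreen reading.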
ClpP mod: qHTS Assay for Activators of ClpP. purified B. subtilis ClpP, FRET peptide cleavage, 20 min. Potency, µM (titrated, usually from 57.5 µM), for the others: at the highest dose activity change, negative = active. 340,000 tested, 1.9% active. AID 651965, 2013; active = well fitted falling curve with a large enough effect; inconclusive = small, poorly fitted or top-dose-only effect; inactive = no such curve, though single readings can be large or run the other way; note: potency is the fitted concentration of half-maximal effect; the source files actives as falling curves though it sought activators and does not explain the sign; nearly all actives have a fitted effect of over 65% in size
Target sequence (P80244 whole entry, looked up): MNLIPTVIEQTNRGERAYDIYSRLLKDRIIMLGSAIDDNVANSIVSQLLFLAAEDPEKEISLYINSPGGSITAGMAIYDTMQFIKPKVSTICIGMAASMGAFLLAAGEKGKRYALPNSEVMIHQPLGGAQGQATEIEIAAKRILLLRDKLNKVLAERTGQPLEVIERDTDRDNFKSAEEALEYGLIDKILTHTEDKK
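Buffer: 100 mM Tris/HCl pH8, 100 mM KCl, 0.05% low protease BSA, 2.5% glycerol, 0.01% Tween-20. ClpP 10 microg/mL final; 20 min RT; delta FRET normalized to ADEP and DMSO controls.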
MBNL1 TRFRET: confirmation of inhibitors of human MBNL1-poly(CUG) RNA binding; shares compounds with MBNL1 CUG block; TR-FRET MBNL1-His / biotin-(CUG)12 binding, 60 min; Potency, µM (series often up to 57.6 µM), for the others: top-dose activity change, negative = inhibition, most hits filed as inhibitors; 140 tested, 50% active; AID 493199
MBNL1-CUG Alpha: confirmation of MBNL1-(CUG)12 RNA binding inhibitors, orthogonal format; shares compounds with MBNL1 CUG block; 140 tested, 30% active; Potency, µM (titrated, usually from 57.7 µM), for the others: at the highest dose activity, negative = inhibition, hits mostly inhibitors; AlphaScreen MBNL1-His / biotin-(CUG)12 binding
ClpP validation: inhibits B. subtilis ClpP protease, hit validation. shares compounds with ClpP mod. AID 743245. Potency, µM (series often up to 57.5 µM), for inactives: at the highest dose activity change, negative = inhibition, usual class: inhibitors. purified B. subtilis ClpP, FRET-FV substrate cleavage, 20 min. 470 tested, 40% active; note: potency is the fitted concentration of half-maximal effect; % is set by controls: 0 for no effect and ±100 for the full control effect; nearly all actives have a fitted effect of over 70% in size
Numbers without * were called inactive; ? = inconclusive; . = no result shown; ! = repeats disagree; [ ] = dose if it differs, or a comment. The sample as a whole holds a higher share of hits than the screen did. Unless noted, calls come from the whole dose curve; as a rule, active = well fitted curve in the direction sought with a large enough effect; inconclusive = small, poorly fitted or top-dose-only effect, or another doubt; inactive = no such curve, though single readings can be large; an effect the other way counts as inactive or inconclusive.

SMILES | MBNL1 CUG block | Rango complex inh | Rango release inh | CBFb RUNX1 block | ClpP mod | others
CC1=C(O)C(=O)[C@H]2O[C@@H]2C1=O | . | . | . | 7.6%[21.7 µM] | .
Cc1ccc(S(=O)(=O)N2CCC(C(=O)N3CCC4(CC3)OCCO4)CC2)cc1 | -11.7% | -2.9% | -8.6% | 3.9% | -1.0%
CCCCn1cnc2cc(NCc3cccc(OC)c3O)ccc21 | 8.9% | 3.8% | 2.2% | -4.5% | 31.6µM*
NCCCC[C@H](NC(=O)[C@H](Cc1ccccc1)NC(=O)[C@H](CCCN=C(N)N)NC(=O)[C@@H](N)Cc1ccc(O)cc1)C(N)=O | . | . | . | 11.9% | .
Cc1c(C)c2ccc(OCC(=O)N3CCC(C(=O)O)(c4ccccc4)CC3)cc2oc1=O | 9.5% | -2.6% | 5.4% | . | 5.4%
S=C(NCCc1ccccc1)N1Cc2cc(N3CCCCC3)ccc2-n2nncc2C1 | . | . | . | . | 31.6µM*
COc1ccc(Cl)cc1NC(=O)c1sc2nc3c(cc2c1N)N1CCC3CC1 | . | . | . | . | -14.3%
CC(CN)CC(=O)O (configuration not stated) | . | . | . | 16.2% | .
Cc1cc(OCc2nn[nH]n2)c2c3c(c(=O)oc2c1)CCCC3 | 4.9% | 8.4% | 9.6% | 5.9% | 6.31µM* | ClpP validation=27.3µM*
Cc1cc(NC(=O)c2cccn(Cc3ccccc3)c2=O)no1 | . | . | . | . | -13.5%
O=C(c1cccn2c(=O)c3ccccc3nc12)N1CCC2(CC1)OCCO2 | ? | ? | ? | 1.8% | ?
CCOC(=O)CC(SP(=O)(OC)OC)C(=O)OCC (configuration not stated) | . | . | . | -11.9%[21.7 µM] | .
S=C(NCCc1ccccc1)N1Cc2cc(-c3ccccc3)ccc2-n2nncc2C1 | . | . | . | . | -1.7%
COc1ccccc1NC(=O)c1oc2ccccc2c1NC(=O)c1ccccc1C(F)(F)F | . | . | . | . | 206.4% | ClpP validation=30.6µM*
Cc1cc(OCc2ccc([N+](=O)[O-])cc2)c2c3c(c(=O)oc2c1)CCCC3 | -3.4% | -3.9% | 7.6% | 2.0% | -0.2%
COc1ccc(/C=C2\Oc3cc(OC(=O)N4CCOCC4)ccc3C2=O)c(OC)c1 | . | ? | ? | -1.9% | .
NC[C@@H]1O[C@H](O[C@H]2[C@@H](O)[C@H](O[C@@H]3[C@@H](O)[C@H](N)C[C@H](N)[C@H]3O[C@H]3O[C@H](CO)[C@@H](O)[C@H](O)[C@H]3N)O[C@@H]2CO)[C@H](N)[C@@H](O)[C@@H]1O | 1.5% | . | . | 3.9% | .
COC(=O)c1cc2c(s1)=NC=NP=2(N1CCOCC1)N1CCOCC1 | 3.1% | -0.2% | 2.0% | 10.3% | 28.2µM*!
Cc1ccc2cc3cc(C(=O)N4CCC5(CC4)OCCO5)oc3nc2c1 | ? | -0.3% | 6.2% | -1.6% | 14.1µM*
COc1cccc(C2(O)CCSCC2CN(C)C)c1 (configuration not stated) | -0.5% | -0.5% | -14.8% | -3.1% | 3.55µM*
CCCC1(CC(C)C)C(=O)NC(=S)NC1=O | . | 1.7% | 6.5% | . | 28.2µM*
CC(O)C(C)OC(=O)[C@@H]1C[C@@H]2c3cccc4c3c(cn4C(C)C)C[C@H]2N(C)C1 (some centres not stated) | . | . | . | ? | . | MBNL1 TRFRET=?;MBNL1-CUG Alpha=-44.4%
CNC(=O)Oc1ccc(-c2cn3cc(Cl)ccc3n2)cc1 | 8.7% | ? | 6.5% | -0.6% | 8.91µM* | ClpP validation=?
CCc1c(C)c2ccc(OCC(N)=O)cc2oc1=O | 7.9% | -0.6% | -15.9% | 6.4% | 6.31µM*
Nc1cccc2c1Cc1cc([N+](=O)[O-])ccc1-2 | . | 2.0% | 13.5% | . | 28.2µM*
SMILES | MBNL1 CUG block | Rango complex inh | Rango release inh | CBFb RUNX1 block | ClpP mod | others
C=CC(N)=O | . | . | . | -4.1%[21.7 µM] | .
CCC1(CC(C)C)C(=O)NC(=S)NC1=O | . | 1.2% | -11.6% | . | 0.9%
CN(C)C1C(=O)C(C(N)=O)=C(O)[C@@]2(O)C(=O)C3=C(O)c4c(O)cccc4[C@@](C)(O)C3[C@H](O)C12 (some centres not stated) | . | . | . | -89.2%[21.7 µM] | .
CCOC(=O)c1c(/N=C/C2C(=O)NC(=S)NC2=O)sc2c1CCC2 | . | ? | 9.2µM* | 7.9% | .
Cc1cc(C)c(C(=O)N2CCC3(CC2)OCCO3)c(C)c1 | 4.4% | -0.2% | -21.0% | . | -0.4%
COc1ccc(S(=O)(=O)NCC2CCC(C(=O)N3CCC4(CC3)OCCO4)CC2)cc1 (configuration not stated) | 3.3% | 4.5% | ? | 2.7% | 10µM*
COc1ccc(Cl)cc1NC(=O)C1CCN(c2nnc(C)c3c(C)n(-c4ccccc4)nc23)CC1 | . | . | . | . | 28.2µM*
OC(c1ccc(Cl)cc1)(c1ccc(Cl)cc1)C(Cl)(Cl)Cl | . | . | . | 6.8%[21.7 µM] | .
C/C=C/C=O | . | . | . | 10.1%[21.7 µM] | .
CN(C)CCN(Cc1ccccc1)c1ccnc(N(C)C)c1C#N | -2.0% | 0.3% | 10.9% | 4.5% | 31.6µM*
CCCCOc1ccc(C(=O)NCCc2csc(-c3ccc(OC)cc3)n2)cc1 | . | . | . | . | 22.4µM*
CCOC(=O)C(SP(=S)(OC)OC)c1ccccc1 (configuration not stated) | . | . | . | 21.3% | .
COC(=O)c1ccc(C(=O)OC)c(NC(=O)Oc2ccccc2)c1 | 16.1% | ? | ? | 4.3% | 2.82µM*
C(=NC1CCCCC1)=NC1CCCCC1 | . | . | . | 11.3%[21.7 µM] | .
N[C@]1(C(=O)O)CC[C@@H](C(=O)O)C1 (racemic) | . | . | . | 9.6% | .
O=C1/C(=C/c2ccc(F)cc2)Oc2cc(OC(=O)N3CCOCC3)ccc21 | -7.9% | -0.5% | -5.0% | 1.8% | 17.8µM*
O=C(c1cccn2c(=O)c3cc(Cl)ccc3nc12)N1CCC2(CC1)OCCO2 | ? | ? | ? | 13.4% | 25.1µM*
Cc1cc(NC(=O)c2cccn(Cc3cccc(Cl)c3)c2=O)no1 | . | . | . | . | 35.5µM*
